PubChem BioAssay AID1619 (SRMLSC, 2009)
The campaign covered roughly 220,000 compounds. About 830 (0.38%) were called active.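 The calls were made as follows: active = compound inhibiting the enzyme by more than half at any dose during confirmatory dose-response retesting; inconclusive = strong single-dose inhibitors picked by rank but not retested; inactive = the rest.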 A selection follows. Measured potencies and affinities stand elsewhere.

Target: Leucine aminopeptidase (Plasmodium falciparum (isolate 3D7)) (UniProt Q8IL11)
Sequence (Q8IL11 whole entry, looked up): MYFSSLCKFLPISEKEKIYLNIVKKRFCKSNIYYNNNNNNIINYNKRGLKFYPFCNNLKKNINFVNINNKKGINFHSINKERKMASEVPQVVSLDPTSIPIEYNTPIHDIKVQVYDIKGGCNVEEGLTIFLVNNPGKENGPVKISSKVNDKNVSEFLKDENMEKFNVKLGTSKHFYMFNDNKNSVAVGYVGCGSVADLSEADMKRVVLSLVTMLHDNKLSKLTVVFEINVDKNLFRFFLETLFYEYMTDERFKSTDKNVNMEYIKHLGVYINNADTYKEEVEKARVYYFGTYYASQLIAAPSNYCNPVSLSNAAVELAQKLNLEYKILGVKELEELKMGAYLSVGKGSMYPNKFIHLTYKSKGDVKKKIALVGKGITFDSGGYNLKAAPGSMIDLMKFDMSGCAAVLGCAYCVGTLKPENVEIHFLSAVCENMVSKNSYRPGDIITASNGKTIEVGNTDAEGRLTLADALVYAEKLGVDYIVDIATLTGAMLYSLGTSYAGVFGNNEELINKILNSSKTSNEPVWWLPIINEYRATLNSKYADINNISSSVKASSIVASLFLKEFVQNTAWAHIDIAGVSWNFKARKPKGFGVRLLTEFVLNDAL
Assay: P. falciparum M17LAP inhibitors, primary screen, biochemical, fluorogenic H-Leu-NHMec substrate, 1536-well (AID 1619);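 also: plate controls were full reaction with DMSO carrier for no effect and no enzyme background for full effect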
Conditions: recombinant M17LAP, H-Leu-NHMec fluorogenic kinetic assay; at 30 µM; hits give high values

inhibition, inactive:
CC(C)(C)NC(=O)C(c1ccc(O)cc1)N(C(=O)CCC(=O)Nc1nccs1)c1ccc(F)cc1 (stereo not drawn) 13.2%
O=C(CCCOc1ccccc1)Nc1ccccc1C(F)(F)F -17.7%
O=C1CC(c2ccccc2)=NN1c1nc(-c2ccccc2)cs1 -0.33%
CCOc1ccc(NC(=O)CN2C(=O)CSC2=O)cc1 54.4%
COc1ccc(NC(=O)CN2C(=O)C(C)SC(C)C2=O)c(OC)c1 (stereo not drawn) 26.5%
CC1SCC(=O)N(CC(=O)Nc2ccc3c(c2)OCCO3)C1=O (stereo not drawn) 2.2%
CCOC(=O)c1ccc(NC(=O)CN2C(=O)CSC(C)C2=O)cc1 (stereo not drawn) 37%
CCC1SC(CC)C(=O)N(CC(=O)NCc2ccc(F)cc2)C1=O (stereo not drawn) 7.04%
CCOc1ccc(NC(=O)CN2C(=O)C(C)SC(C)C2=O)cc1 (stereo not drawn) 5.98%
CC1SC(C)C(=O)N(CC(=O)Nc2ccc3c(c2)OCO3)C1=O (stereo not drawn) 35.2%
O=C(CN1C(=O)CSCC1=O)NCc1ccc(F)cc1 18.6%
CCOC(=O)C1(CCSC)NC(c2ccco2)C2C(=O)N(C)C(=O)C21 (stereo not drawn) -0.76%
CC(=O)c1sc(N2CCOCC2)nc1-c1ccccc1 9.61%
OCCC1CN(Cc2nc(-c3ccccc3)cs2)CCN1C1CCCC1 (stereo not drawn) 7.26%
Cc1c(-c2ccccc2)oc2c(C(=O)OCC(=O)Nc3cccc(F)c3)cccc2c1=O 2.04%
CCOC(=O)c1ccc(NC(=O)c2cccc(C)c2[N+](=O)[O-])cc1 0.85%
CCCCN(CC)S(=O)(=O)c1ccc(C(=O)N(CCCN(C)C)c2nc3cc(C)cc(C)c3s2)cc1 -3.97%
CC(=O)Nc1cccc(C(=O)OCc2ccc([N+](=O)[O-])cc2)c1 1.17%
Cc1cccc(Nc2nnc(C)c(=O)n2N)c1 8.38%
O=c1[nH]c2ccc(S(=O)(=O)N3CCN(c4ccccc4)CC3)cc2[nH]c1=O 40.2%
O=c1[nH]c2ccc(S(=O)(=O)N3CCCCC3)cc2[nH]c1=O 38.3%
COC(=O)NCc1ccc2c(c1)OCO2 2.83%
COCC(=O)NCc1ccc2c(c1)OCO2 -6.02%
COc1ccc(OCCCC(=O)Nc2cccc(SC)c2)cc1 1.34%
Nc1c(C(=O)C2CC2)sc2nc(-c3ccccc3)cc(C(F)(F)F)c12 -0.94%
O=c1cc(O)c2sc3nc(-c4ccccc4)cc(C(F)(F)F)c3c2[nH]1 -7%
Cc1cc(C)cc(N(C(=O)c2sc(C)nc2C)C(C(=O)NC(C)(C)C)c2ccncc2)c1 (stereo not drawn) 0.85%
FCCCOc1ccc(/C=N/OCc2ccc(Cl)cc2Cl)cc1 11.5%
